For 113 molecules, INHIBITION results are on record in ChEMBL document CHEMBL4513216, “Probing the Open Global Health Chemical Diversity Library for Multistage-Active Starting Points for Next-Generation Antimalarials” (ACS Infect Dis, 2020).

Out of some 69,000 compounds screened, about 8,600 (12%) showed an effect of 50% or more. This excerpt belongs to a sample that is enriched for strong results.

This assay relates to Plasmodium berghei. Nature of the assay: Screen against P. berghei liver stage (PbLuc), transformed with Luciferase, at 10uM. It counts as functional, HepG2. The note with it: tested at 10 uM.
Consider `CC(C)c1ocnc1C(=O)Nc1cccc(Cn2ccccc2=O)c1`, for which the INHIBITION is given as 26.5%.
Regarding `CCc1[nH]n(C)c(=N)c1-c1ccc2c(c1)OCO2`, the INHIBITION is 53.6%.
Next, `O=C1NCCCC12CCN(Cc1ccc(-c3ccccc3)s1)C2` (stereo not drawn): 21.2%.
The value for `COCCN1CCC2(CC1)CN(C(=O)N(C)C)c1ccc(C)cc12` was 26.2%; that for `Cc1ccc(S(C)(=O)=O)cc1NCC(=O)NCCC1=CCCCC1` was -50.7%; that for `CC(C)N(C(=O)CN(C)C1CCc2ccccc21)C(C)C` (stereo not drawn) was -30.96%.
The value for `CCc1nnc(CN(C)C(=O)C(CC)n2c(CC)nc3ccccc32)o1` (stereo not drawn) was 52.7%; that for `CS(=O)(=O)N1C[C@H]2N(c3ncccn3)CCC[C@@]2(C(=O)NCC2CC2)C1` was 35.8%; that for `CC(C)Cc1nc(OCC(=O)O)c(C#N)c2c1CCCC2` was 43.4%.
With `CNc1snc(C)c1C(=O)NC(C)CC(=O)c1cccs1` (stereo not drawn), the INHIBITION was 44.6%.
Next, `CCN1CCN(C(=O)COCc2nc(-c3ccncc3)no2)CC1`: -2.92%; `CCOc1cc(NC(=O)N2CCOC3(CCC3)C2)ccc1C`: 2.45%; `Clc1snnc1CN1CCCC1Cn1cccn1` (stereo not drawn): -36.1%.
The value for `CN(C)C[C@H]1OC[C@@H]2CCN(C(=O)c3ccco3)C[C@@H]21` was -4.56%; that for `COc1ccc(-n2nc(C3CC3)nc2CCn2cnnn2)cc1` was 52.5%; that for `CN(C)Cc1cc(=O)n2c(n1)CN(C(=O)Cc1ccsc1)CCC2` was 33.5%.
The value for `CCC(=O)NCCCn1c(-c2cccnc2C)cc2cccnc21` was 10.9%; that for `CC(C)(C)C(=O)N1C[C@@H](F)[C@@H](OCc2nc3ccccc3o2)C1` was 70.7%; that for `Cc1n[nH]c(C)c1-c1cnc(C2CCN(S(C)(=O)=O)CC2)cn1` was 11.1%.
As to `Cc1ccc(CN2CC[C@H]3C[C@H](C(=O)N4CCCO4)O[C@@H]3C2)o1`, the INHIBITION worked out at 38.5%.
Consider `O=C1NCC(c2ccc(F)cc2)Cc2[nH]c(CCN3CCCC3)nc21` (stereo not drawn), for which the INHIBITION is on record as 43.9%.
The value for `OC1(CNc2cc(C(F)(F)F)nc3ccccc23)CCOCC1` was -32.3%; that for `CNC(=O)[C@@H]1[C@H]2CNCCN2C[C@H]1c1ccccc1` was 11.6%; that for `CCOCC(O)CN1CCN(C(=O)Cc2cccc(C)c2)CC1` (stereo not drawn) was -52.95%.
Consider `CC(NC(=O)Nc1nccs1)c1ccc(S(C)(=O)=O)cc1` (stereo not drawn), for which the INHIBITION was found to be 16.8%.
The value for `CCOc1ccnc(N2CCN(C(=O)c3cccc(C#N)c3)CC2)n1` was -13.7%; that for `CN1CCN(C(=O)Cn2nc(C(F)(F)F)c(Br)c2C2CC2)CC1` was 16.5%.
Take `Cc1cccc(NC(=O)N2CCN(Cc3noc(C4CC4)n3)CC2)c1`: the INHIBITION is 46.2%.
The value for `CC(O)CN1CCN(C(=O)c2ccc(CN(C)C)cc2)CC1` (stereo not drawn) was 10%; that for `CN(Cc1ccccc1)c1ccc(C(F)(F)F)cn1` was 38.6%; that for `CC(=O)c1ccc(NC(=O)NCc2cccc(N(C)C)n2)cc1C` was 62.1%.
The value for `Cc1nn(-c2ccccc2)cc1C(=O)N1CCCC1c1cnn(C)c1` (stereo not drawn) was 43.3%; that for `Cc1occc1C(=O)N1C[C@@H]2OCCN(C(C)C)[C@@H]2C1` was 15.9%; that for `O=C1NCC2(CCCN(Cc3ccc(F)cc3)C2)Oc2ccccc21` (stereo not drawn) was 46%.
In the case of `Cc1ccc(CCNC(=O)NCCCC(N)=O)c(C)c1`, the INHIBITION is listed as -18.6%.
The value for `c1ccc(-n2ccc(CN3CCCC3Cn3cccn3)n2)cc1` (stereo not drawn) was 36.4%; that for `COc1ccccc1OCCn1c(C)c(C)oc1=O` was 48.2%; that for `COCc1nc(C(=O)N2CCCC(n3ccnc3C(C)C)C2)cs1` (stereo not drawn) was 19.5%.
Next, `Cc1ncsc1C(=O)NCCn1nc(C2CCNC2)c2cccnc21` (stereo not drawn): 38.7%; `O=C(c1ccccn1)C1CCCN(c2nccc(CCC(F)(F)F)n2)C1` (stereo not drawn): 35.1%.
Next, `COc1ccccc1N1CCN(C(=O)CCn2ccnc2C)CC1(C)C`: 6.31%.
`CCC(CC)C(=O)N1CCC(c2nn(CCN)c3nccnc23)C1` (stereo not drawn): the INHIBITION amounted to 41.2%.
In the case of `Cc1cc(C)c2ncc(C#N)c(N3CCS(=O)(=O)CC3)c2c1`, the INHIBITION is on record as 36.3%.
The value for `O=C(CNCC1CCCN1c1cccnn1)NCCc1cccs1` (stereo not drawn) was 28%.
For the molecule `Cc1cc(C)n(CC2CCCN2C(=O)c2ccc3c(c2)COC3)n1` (stereo not drawn), the INHIBITION is reported as 51.6%.
Next, `Cc1cccc(CNc2cc(C3CCCNC3)ccn2)n1` (stereo not drawn): 50.45%; `Cc1cc(N2CCC3(CCCN(CCO)C3=O)C2)nc(C)c1C#N` (stereo not drawn): 38%.
For the molecule `CC(C)N(C)S(=O)(=O)c1ccc2c(c1)CCN(C(=O)c1cscn1)C2`, the INHIBITION is given as 65.2%.
On to `Cc1ccc(-c2nc(C(=O)NCC3CCOC3)cs2)cc1` (stereo not drawn), for which the INHIBITION was found to be 41.5%.
Next, `COC(=O)c1cccn1C1CCN(Cc2nc3ccccc3o2)CC1`: 15.6%; `Cc1nn(C)cc1C(=O)N1CCCC(c2nccn2CC2CCC2)C1` (stereo not drawn): 14.1%; `Cc1cnn(CC2CCCN2c2ncnc3sccc23)c1` (stereo not drawn): 56.1%.
With `CN(Cc1ccccc1CNC(=O)C1CNC(=O)N1)C1CCCCC1` (stereo not drawn), the INHIBITION was 57.7%.
Next, `Cc1ncsc1C(=O)N1CC[C@@]2(O)CCN(C(=O)N3CCCC3)C[C@H]2C1`: 65.7%; `O=C(Cc1ccc2c(c1)OCC2)Nc1nn[nH]n1`: 23.1%.
Next, `CNS(=O)(=O)Cc1ccc(CNc2cncc(-n3cccn3)n2)cc1`: 44.2%.
The value for `CNC(=O)[C@@H]1[C@H]2CN(Cc3ccoc3)CCN2C[C@H]1c1ccccc1` was 9.36%.
Turning to `CC(C(=O)NCCOc1ccc2c(c1)CCC2)n1cncn1` (stereo not drawn), the INHIBITION came to -81.3%.
Next, `Cc1ccc(NC(=O)c2ccc(=O)n(CC(=O)NC3CCCC3)n2)cc1`: 16.2%.
With `CN(C1CCCN(c2ccccn2)C1)S(=O)(=O)N1CCOCC1` (stereo not drawn), the INHIBITION is 17.85%.
The value for `COC[C@@]12CCO[C@@H]1CCN(C(=O)c1ccc(F)c(F)c1)C2` was -30.6%.
The value for `Cn1nc(C(=O)NC2CCCC2)cc1NC(=O)C1CC1` was -22.8%; that for `C[C@@H]1CN(CCC(=O)NCc2ccccc2Cl)CC[C@@]1(O)C1CCC1` was 41.4%.
The value for `CN(CC(=O)N1CCN(c2cnccn2)CC1)c1ccc(Cl)cn1` was -1.38%.
`Cn1ccc(NC(=O)Cc2cccc(F)c2)n1`: the INHIBITION is reported as -74.2%.
Regarding `COCc1ncc(CN2CCC3(CCC(=O)N(CC(C)O)C3)CC2)cn1` (stereo not drawn), the INHIBITION is listed as 55.2%.
`Cc1nc2c(NC(CC(C)(C)C)c3cccnc3)ncnc2o1` (stereo not drawn): the INHIBITION worked out at 34.4%.
Next, `O=C(c1cccnc1)N1CCc2c(COCC3CC3)cncc2C1`: -5.05%.
On to `CCOc1ccc(C(=O)N2CCN(c3nccn3C)CC2)cc1`, for which the INHIBITION came to 14.3%.
For the molecule `CCNc1ncc(C(=O)NC2CCC(n3cnnc3)CC2)cn1` (stereo not drawn), the INHIBITION was 37.7%.
With `CC(C)c1csc(C2CCCN(C(=O)Cn3ccccc3=O)C2)n1` (stereo not drawn), the INHIBITION was 9.25%.
Regarding `Cn1ccnc1CNCC1CCCN1c1cccnn1` (stereo not drawn), the INHIBITION amounted to -31.5%.
For `CC(=O)c1cccc(NC(=O)CN2CCCCC2C2OCCO2)c1` (stereo not drawn), the INHIBITION worked out at 1.81%.
Next, `O=C(NCC1CC1)c1nnc2ccc(Cl)cc2n1`: 5.21%; `Cc1nn(C)cc1CC(C#N)C(=O)Nc1cccc(O)c1` (stereo not drawn): 3.58%.
The value for `CC(C)c1nccn1CC(=O)Nc1ccnn1C(C)C(C)C` (stereo not drawn) was -5.51%.
With `CCNC(=O)[C@@H]1C[C@H](NC(=O)Cn2ccnc2)CN1Cc1ccsc1`, the INHIBITION turned out to be 39.3%.
Next, `CC(C)n1ccnc1CN1CCOC(CC2CCCCC2)C1` (stereo not drawn): 50%; `CN(C)CCOCC1CN(Cc2ccoc2)Cc2nnn(C)c21` (stereo not drawn): 18.5%; `CCN(CC)S(=O)(=O)N1CC[C@H](c2ccccc2)[C@H]2NCCCC[C@H]21`: 47.2%.
With `COCCN1C[C@H]2[C@@H](C1)N(C(=O)c1cccc(OC)c1)CC[C@H]2OC`, the INHIBITION is 9.63%.
As to `Cc1cnn(CC2CN(CC(=O)Nc3ccncc3)CCO2)c1` (stereo not drawn), the INHIBITION is on record as 11.2%.
The value for `O=C(CN(CC1CCC1)CC(F)(F)F)N1CCOCC1` was 22.6%; that for `O=C(c1ccc[nH]1)N1CCO[C@]2(CCC[C@@H]2COc2cccnc2)C1` was -34.7%.
Consider `CCCOc1ccccc1CCCNc1ncnc2oc(C)nc12`, for which the INHIBITION was 83.5%.
The value for `CC(C)NC(=O)[C@@]12CCO[C@@H]1CCN(Cc1ccc3c(c1)OCO3)C2` was 33.5%.
Next, `Cc1ccc(C(=O)N2CC[C@H]3[C@H]2CCN3CC2CCOCC2)cc1F`: 67.2%.
Consider `COc1ccccc1-c1cccc(C2CCCN(C3CCOCC3)C2)n1` (stereo not drawn), for which the INHIBITION turned out to be 36.95%.
The value for `Cc1ccc(-c2nc(CNC(C)Cn3cccn3)cs2)o1` (stereo not drawn) was -27.9%.
The value for `CNC(=O)c1cn[nH]c1C1CCN(Cc2ccccc2F)C1` (stereo not drawn) was -10.5%; that for `CS(=O)(=O)N1C[C@H]2CC[C@@H](C1)N(C(=O)CCn1cnc3ccccc31)C2` was 12.9%; that for `Cc1csc(CN(C)C(C)C(=O)N2CCc3ccccc3C2)n1` (stereo not drawn) was 38%.
The value for `CCN(CC)c1nc(C)cc(C(=O)Nc2cccc(C(N)=O)c2)n1` was 25.3%.
With `CC1CCC(NC(=O)CNC2(c3ccc(F)cc3)CCOCC2)CC1` (stereo not drawn), the INHIBITION stood at 12.8%.
Consider `COC(=O)[C@@H](Nc1nc(C2CCCC2)nc2c1cnn2C)[C@@H](C)O`, for which the INHIBITION is recorded as 10.9%.
In the case of `CC(C)N1CCCCC1c1nc(N(C)C)ncc1I` (stereo not drawn), the INHIBITION was -9.51%.
The value for `COc1ccc(C(=O)NCC(c2cccn2C)N2CCCC2)cc1OC` (stereo not drawn) was 52.4%; that for `CCN(CC)C(=O)CNC(=O)c1ccc(-c2ccsc2)nc1C` was 34.5%; that for `Cc1noc(C)c1CN1CCn2cc(CNC(=O)C3CCC3)nc2C1` was 45.2%.
Regarding `CC(C)N(C)Cc1cnc2n1CCN(Cc1cccc(F)c1)C2`, the INHIBITION amounted to -22.1%.
Next, `COc1ncccc1CNC1CCc2c(ccc(=O)n2C)C1` (stereo not drawn): 60.2%; `Cc1nn(C)c(Cl)c1C1CCCN1C(=O)c1ccc[nH]1` (stereo not drawn): 25.1%; `CC(C)N1c2sc(-c3ccccc3)nc2CC1C(=O)NC1CCCC1` (stereo not drawn): 57.1%.
Next, `CCC(C)N(CC)C(=O)c1ccc2[nH]nnc2c1` (stereo not drawn): -29.1%; `CNC(=O)CCCNCc1c(C)nn(CC(C)C)c1N(C)C`: 53.3%.
On to `CCC(CO)NCc1ccc(-c2ccccc2)o1` (stereo not drawn), for which the INHIBITION is 50.8%.
As for `Cc1n[nH]cc1CNCC1(c2cccc(F)c2)CCOCC1`, the INHIBITION is recorded as -11.9%.
Turning to `O=C(NCCc1c[nH]cn1)c1ccc2c(c1)C(=O)N(C1CC1)C2=O`, the INHIBITION came to -36.3%.
Regarding `Cc1ccc(C(=O)N2Cc3c(CN(C)C)nn(C)c3C2)cc1C`, the INHIBITION turned out to be 14.6%.
The value for `Cc1ncc(CN(C)Cc2nc3cc(Cl)ccc3n2C)s1` was 74%.
As for `CC(C)[C@H]1CN(C(=O)CO)C[C@@H]1N(C)C`, the INHIBITION is 14%.
For the molecule `Cc1cc(C)c(N(CC(O)CNCc2ccco2)S(C)(=O)=O)c(C)c1` (stereo not drawn), the INHIBITION came out at 9.96%.
Next, `CCOc1ccc(C(=O)N2CCCS2(=O)=O)cc1OC`: 11.2%.
